Several values for one entry are separate records, joined by “and”; a condition that tells them apart may be missing. Identical values can stand only once. Results filed as inconclusive are left out. Activity calls are given as the source filed them. Unless noted, the call rests on the fitted dose curve; in most records, active means well fitted curve in the direction sought with a large enough effect; inconclusive means small, poorly fitted or top-dose-only effect, or another doubt; inactive means no such curve, though single readings can be large; an effect the other way counts as inactive or inconclusive.
How the values were obtained:
[1] = AP1 Signaling Pathway (AID 357; active means well fitted curve in either direction with a large enough effect, not every such curve was filed as active;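 further: ME-180 reporter cells stimulated with EGF at its EC50 level; on the % scale 0 is the no-effect control and ±100 the full control effect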); conditions: ME-180 AP-1-bla reporter, EGF-induced, beta-lactamase ratio, 5 h
Outline: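 Titration-series screen for positive or negative modulators of EC50 EGF-induced signaling in ME-180 cells carrying an AP-1-driven beta-lactamase reporter. After 5 hours at 37 degrees Celsius, CCF4 460nm/530nm emission ratio gave %Activity; AC50 values derived.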

[2] = Stat Signaling Pathway (AID 446; active means well fitted curve in either direction with a large enough effect, not every such curve was filed as active;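 further: ME-180 cervical cancer cells given 40 pM IL-6 alongside compound; SIE-controlled beta-lactamase reporter measured as 460/530 nm FRET emission ratio; on the % scale 0 is the no-effect control and ±100 the full control effect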); conditions: ME-180 SIE beta-lactamase reporter, IL-6 stimulated, 5 h
Outline: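 ME-180 SIE-bla cells; overnight plating; cpd + IL-6 40 pM, 5 h, 37 C; LiveBLAzer 2.5 h RT; 460/530 nm emission ratio. Normalized to 300 pM IL-6 and 125 nM JAK inhibitor controls.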

[3] = target: Glucocorticoid receptor (Homo sapiens) (UniProt P04150); assay: GR-GFP Redistribution (AID 450;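 active means compounds whose dose series gives a full or clear partial fitted curve of increased nuclear translocation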; further: potency means the concentration at half of the fitted maximal effect); conditions: U2OS GR-GFP nuclear translocation, laser cytometry, 2 h
Chain of Glucocorticoid receptor (Homo sapiens) (P04150 whole entry, looked up, the tested form may be a part): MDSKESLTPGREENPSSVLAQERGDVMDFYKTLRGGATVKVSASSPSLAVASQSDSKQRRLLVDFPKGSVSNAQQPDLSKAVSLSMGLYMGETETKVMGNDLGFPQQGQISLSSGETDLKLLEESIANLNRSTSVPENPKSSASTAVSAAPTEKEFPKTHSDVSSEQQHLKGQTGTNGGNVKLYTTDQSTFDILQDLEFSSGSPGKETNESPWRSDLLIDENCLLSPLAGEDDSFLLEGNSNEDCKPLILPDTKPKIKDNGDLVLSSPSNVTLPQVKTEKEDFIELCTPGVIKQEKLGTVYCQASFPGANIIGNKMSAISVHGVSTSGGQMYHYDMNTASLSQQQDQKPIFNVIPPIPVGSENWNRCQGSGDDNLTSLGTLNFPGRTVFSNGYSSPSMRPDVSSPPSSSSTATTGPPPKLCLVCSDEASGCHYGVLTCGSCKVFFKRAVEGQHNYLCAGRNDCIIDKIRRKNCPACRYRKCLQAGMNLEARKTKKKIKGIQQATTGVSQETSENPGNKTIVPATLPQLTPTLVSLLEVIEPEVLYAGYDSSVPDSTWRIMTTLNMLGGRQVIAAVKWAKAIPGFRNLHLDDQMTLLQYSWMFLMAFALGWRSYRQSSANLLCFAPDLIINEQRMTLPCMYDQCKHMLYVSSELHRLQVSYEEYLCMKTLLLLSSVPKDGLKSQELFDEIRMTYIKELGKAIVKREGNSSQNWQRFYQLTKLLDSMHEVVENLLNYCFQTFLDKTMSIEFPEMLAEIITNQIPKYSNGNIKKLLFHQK

[4] = target: Glucocorticoid receptor (Homo sapiens) (UniProt P04150); assay: GR-EFC Redistribution (AID 451; calls by dose curve; further: potency means the concentration at half of the fitted maximal effect); conditions: CHO-K1 GR-EFC translocation, beta-gal luminescence, 2 h
Outline: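 CHO-K1 cells stably expressing nuclear-localized β-gal enzyme acceptor and GR fused C-terminally to the enzyme donor fragment; ligand-driven nuclear translocation restores β-gal by complementation. Compounds titrated up to 46 uM final, 2 h at 37 °C; luminescence read.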

[5] = target: Mitogen-activated protein kinase 10 (Mus musculus) (UniProt Q61831); assay: JNK3 AlphaScreen Assay (AID 530; active means well fitted curve in either direction with a large enough effect, not every such curve was filed as active;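 further: kinase came from lysate of stimulated human HepG2 cells; signal reports phosphorylation of biotinylated GST-cJun 1-79 at Ser73 with 10 µM ATP; on the % scale 0 is the no-effect control and ±100 the full control effect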)
Outline: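 JNK3 came from HepG2 lysates pre-activated with IL-1beta and TNF-alpha and phosphorylated biotinylated GST-cJun (1-79) at 10 uM ATP, pH 7.6, room temperature. Compounds were titrated. AlphaScreen signal used anti-phospho-cJun (Ser73) antibody.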

[6] = target: 3',5'-cyclic-AMP phosphodiesterase 4B (Homo sapiens) (UniProt Q07343); assay: qHTS Assay for Inhibitors of PDE-IV (AID 607; active means well fitted activation curve with a large enough effect in the main read-out, with a control signal flat, not every such curve was filed as active; further: % of control where 0% means no effect)
Chain of 3',5'-cyclic-AMP phosphodiesterase 4B (Homo sapiens) (Q07343 whole entry, looked up): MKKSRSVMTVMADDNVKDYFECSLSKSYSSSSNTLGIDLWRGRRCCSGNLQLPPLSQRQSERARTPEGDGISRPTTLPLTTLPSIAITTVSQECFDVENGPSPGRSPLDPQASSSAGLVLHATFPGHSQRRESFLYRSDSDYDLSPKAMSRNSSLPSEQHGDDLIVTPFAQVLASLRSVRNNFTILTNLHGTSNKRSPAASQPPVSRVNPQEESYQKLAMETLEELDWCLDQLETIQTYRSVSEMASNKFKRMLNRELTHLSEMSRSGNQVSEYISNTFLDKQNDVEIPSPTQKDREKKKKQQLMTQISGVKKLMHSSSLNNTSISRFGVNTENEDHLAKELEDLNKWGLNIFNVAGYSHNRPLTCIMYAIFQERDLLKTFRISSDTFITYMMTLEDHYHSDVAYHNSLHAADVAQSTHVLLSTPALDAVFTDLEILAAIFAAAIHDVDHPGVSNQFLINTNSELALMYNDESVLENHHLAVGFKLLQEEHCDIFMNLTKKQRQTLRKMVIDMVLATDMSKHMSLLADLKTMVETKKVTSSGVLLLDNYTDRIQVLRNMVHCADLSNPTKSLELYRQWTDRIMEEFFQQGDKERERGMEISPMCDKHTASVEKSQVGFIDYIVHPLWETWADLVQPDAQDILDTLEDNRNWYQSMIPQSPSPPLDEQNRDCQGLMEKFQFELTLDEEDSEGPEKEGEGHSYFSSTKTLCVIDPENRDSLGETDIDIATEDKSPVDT
Outline: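 ACTOne HEK293 cells carry a modified cAMP-gated CNG channel and express endogenous PDE4; plated 1000 cells/well, compounds up to 22.9 uM final. Membrane-potential dye fluorescence (ex 535/em 590) was read; parental cells received 10 uM forskolin + 100 uM RO 20-1724.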

[7] = target: Guanine nucleotide-binding protein G(i) subunit alpha-1 (Homo sapiens) (UniProt P63096); assay: qHTS Assay for Inhibitors of RGS12 GoLoco Motif Activity (Green Fluorophore) (AID 879);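 further: 0% = labeled peptide with Gαi1 and full inhibition = labeled peptide alone without protein; negative values mean loss of peptide binding seen as reduced polarization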
Chain of Guanine nucleotide-binding protein G(i) subunit alpha-1 (Homo sapiens) (P63096 whole entry, looked up): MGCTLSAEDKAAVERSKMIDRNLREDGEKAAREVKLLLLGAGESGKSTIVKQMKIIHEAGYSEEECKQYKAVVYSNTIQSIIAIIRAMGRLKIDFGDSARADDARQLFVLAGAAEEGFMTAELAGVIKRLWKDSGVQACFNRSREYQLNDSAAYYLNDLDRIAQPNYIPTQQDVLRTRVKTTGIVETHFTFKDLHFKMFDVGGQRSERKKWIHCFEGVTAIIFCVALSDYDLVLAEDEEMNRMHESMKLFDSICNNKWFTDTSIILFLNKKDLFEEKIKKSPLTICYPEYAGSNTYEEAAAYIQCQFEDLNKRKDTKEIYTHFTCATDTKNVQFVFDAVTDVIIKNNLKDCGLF
Outline: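 Fluorescence polarization assay: 50 nM Gαi1 with 10 nM FITC-labeled RGS12 GoLoco peptide in 10 mM Tris pH 7.5, 150 mM NaCl, 0.1 mM GDP, 0.05% NP40, 10 min at room temperature with compound.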

[8] = target: Cytochrome P450 3A4 (Homo sapiens) (UniProt P08684); assay: qHTS Assay for Activators of Cytochrome P450 3A4 (AID 885); further: nearly all actives have a fitted effect of over 65% in size
Chain of Cytochrome P450 3A4 (Homo sapiens) (P08684 whole entry, looked up): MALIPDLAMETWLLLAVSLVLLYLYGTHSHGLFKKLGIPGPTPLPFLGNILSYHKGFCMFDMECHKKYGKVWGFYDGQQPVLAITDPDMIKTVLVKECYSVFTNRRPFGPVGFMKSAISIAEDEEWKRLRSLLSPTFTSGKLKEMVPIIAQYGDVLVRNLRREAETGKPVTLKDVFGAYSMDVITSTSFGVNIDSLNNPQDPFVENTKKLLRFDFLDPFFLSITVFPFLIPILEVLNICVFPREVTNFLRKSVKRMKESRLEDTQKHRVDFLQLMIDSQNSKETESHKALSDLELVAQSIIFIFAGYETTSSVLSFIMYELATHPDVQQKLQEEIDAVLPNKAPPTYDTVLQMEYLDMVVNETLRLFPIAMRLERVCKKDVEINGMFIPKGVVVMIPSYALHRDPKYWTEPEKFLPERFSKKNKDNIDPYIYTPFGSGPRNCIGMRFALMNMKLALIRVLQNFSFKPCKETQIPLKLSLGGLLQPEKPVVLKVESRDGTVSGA
Outline: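 20nM CYP3A4 + 25uM Luciferin-PPXE (=KM), 200mM KPO4; cpd 10 min RT; NADPH regen, 60 min RT; stop w/ detection buffer, 20 min; luminescence. Normalized to 57 uM ketoconazole.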

[9] = target: Cytochrome P450 2D6 (Homo sapiens) (UniProt P10635); assay: qHTS Assay for Inhibitors and Substrates of Cytochrome P450 2D6 (AID 891); further: potency means the concentration at half of the fitted maximal effect; nearly all actives have a fitted effect of over 60% in size
Chain of Cytochrome P450 2D6 (Homo sapiens) (P10635 whole entry, looked up): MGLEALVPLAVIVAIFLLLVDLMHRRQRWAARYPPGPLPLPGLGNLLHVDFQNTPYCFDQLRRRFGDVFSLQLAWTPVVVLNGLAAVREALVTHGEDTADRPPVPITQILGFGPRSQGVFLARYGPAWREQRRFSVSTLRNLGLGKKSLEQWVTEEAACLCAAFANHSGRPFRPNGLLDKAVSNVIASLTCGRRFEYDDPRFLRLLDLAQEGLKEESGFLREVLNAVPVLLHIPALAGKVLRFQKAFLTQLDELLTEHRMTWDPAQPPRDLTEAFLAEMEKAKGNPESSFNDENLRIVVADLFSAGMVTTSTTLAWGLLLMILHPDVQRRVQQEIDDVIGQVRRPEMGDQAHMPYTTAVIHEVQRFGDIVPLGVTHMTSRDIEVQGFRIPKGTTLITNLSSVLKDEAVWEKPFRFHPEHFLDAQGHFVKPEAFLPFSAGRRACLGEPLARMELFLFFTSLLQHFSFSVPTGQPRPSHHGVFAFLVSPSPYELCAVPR
Outline: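 Human CYP2D6 (5 nM) with 30 uM Luciferin-ME EGE (at Km) in 100 mM KPO4, compound preincubated 10 min, then NADPH regeneration system for 60 min at room temperature. Luciferin read by luminescence; normalized to 1.43 uM quinidine.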

[10] = target: Cytochrome P450 2C19 (Homo sapiens) (UniProt P33261); assay: qHTS Assay for Inhibitors and Substrates of Cytochrome P450 2C19 (AID 899); further: potency means the concentration at half of the fitted maximal effect; nearly all actives have a fitted effect of over 60% in size
Chain of Cytochrome P450 2C19 (Homo sapiens) (P33261 whole entry, looked up): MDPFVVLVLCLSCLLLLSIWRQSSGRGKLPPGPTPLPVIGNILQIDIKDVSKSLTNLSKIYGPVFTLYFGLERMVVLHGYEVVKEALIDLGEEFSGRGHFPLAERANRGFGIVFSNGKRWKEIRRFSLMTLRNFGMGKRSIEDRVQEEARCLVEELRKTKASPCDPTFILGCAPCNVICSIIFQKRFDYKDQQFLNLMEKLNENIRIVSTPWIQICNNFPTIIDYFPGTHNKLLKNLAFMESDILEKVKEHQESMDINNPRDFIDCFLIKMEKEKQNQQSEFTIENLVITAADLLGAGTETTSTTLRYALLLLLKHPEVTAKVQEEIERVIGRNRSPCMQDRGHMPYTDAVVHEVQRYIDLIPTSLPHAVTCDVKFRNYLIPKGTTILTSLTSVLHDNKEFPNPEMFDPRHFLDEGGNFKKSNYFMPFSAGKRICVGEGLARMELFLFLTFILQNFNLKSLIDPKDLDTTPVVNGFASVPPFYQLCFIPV
Outline: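 Human CYP2C19 (5nM) with Luciferin-H EGE at 10uM (its KM) in 50mM KPO4 was preincubated with compound for 10 min at 37C. NADPH regeneration started a 60 min 37C reaction. Luciferin was read by luminescence, normalized to 57uM ketoconazole.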

[11] = qHTS Assay for Identification of Small Molecule Antagonists for Thrombopoietin (TPO) Signaling Pathway (AID 918); conditions: TPO-dependent cell signaling reporter, antagonist mode; further: potency means the concentration at half of the fitted maximal effect; nearly all actives have a fitted effect of over 60% in size
Outline: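 Murine Ba/F3 cells stably expressing human TPO receptor and a Glycoprotein IIb promoter–luciferase reporter were IL-3-starved overnight, treated with compounds plus TPO (26 pM final, its EC50) for 24 hrs at 37 C, then read by luminescence.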

[12] = target: Muscarinic acetylcholine receptor M1 (Rattus norvegicus) (UniProt P08482); assay: qHTS Assay for Antagonists of Acetylcholine Muscarinic M1 Receptor: Kinetic Measurement of Intracellular Calcium Response (AID 943); further: potency means the concentration at half of the fitted maximal effect; nearly all actives have a fitted effect of over 75% in size
Chain of Muscarinic acetylcholine receptor M1 (Rattus norvegicus) (P08482 whole entry, looked up): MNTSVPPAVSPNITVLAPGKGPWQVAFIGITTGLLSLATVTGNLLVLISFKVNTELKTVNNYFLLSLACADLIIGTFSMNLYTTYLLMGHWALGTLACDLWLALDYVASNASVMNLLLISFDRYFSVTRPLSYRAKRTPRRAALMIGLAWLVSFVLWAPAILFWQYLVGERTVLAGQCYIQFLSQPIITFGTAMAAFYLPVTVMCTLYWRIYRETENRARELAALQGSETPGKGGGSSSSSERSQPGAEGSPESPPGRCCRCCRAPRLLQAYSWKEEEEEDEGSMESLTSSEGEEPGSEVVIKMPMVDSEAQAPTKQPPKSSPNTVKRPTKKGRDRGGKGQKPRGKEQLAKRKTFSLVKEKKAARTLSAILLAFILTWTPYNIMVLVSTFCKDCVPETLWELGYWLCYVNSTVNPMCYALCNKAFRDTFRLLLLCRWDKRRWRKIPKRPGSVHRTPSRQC
Outline: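 CHO cells stably expressing rat M1 were loaded with no-wash Fluo-4 dye for 1 h at 37C, pre-incubated 10 min with compound, then challenged with EC80 carbachol (100 nM final); kinetic calcium read 4 min, peak/basal ratio.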

[13] = target: Muscarinic acetylcholine receptor M1 (Rattus norvegicus) (UniProt P08482); assay: qHTS Assay for Antagonists of Acetylcholine Muscarinic M1 Receptor: Measurement of IP-One Response (AID 944); further: potency means the concentration at half of the fitted maximal effect; nearly all actives have a fitted effect of over 75% in size
Outline: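 CHO cells expressing rat M1 receptor, recovered overnight, were pre-incubated 10 min with compound, then stimulated 30 min with carbachol at EC80 (200 nM) in LiCl-containing buffer, pH 7.4. IP1 accumulation was read by HTRF (620/665 nm).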

[14] = target: Pyruvate kinase (Leishmania mexicana) (UniProt Q27686); assay: qHTS Validation Assay for Inhibitors of Leishmania Mexicana Pyruvate Kinase (AID 945);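 further: 0% = DMSO only neutral control wells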
Outline: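 The enzyme is a highly purified E451W mutant of LmPYK used at 0.2 nM. It converts 0.5 mM PEP and 0.1 mM ADP over 1 h at room temperature; product ATP is quantified by luciferase luminescence relative to DMSO controls.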

[15] = target: Pyruvate kinase PKM (Homo sapiens) (UniProt P14618); assay: qHTS Assay for Activators of Human Muscle Pyruvate Kinase (AID 954; active means well fitted curve in the direction sought with a large enough effect, not every such curve was filed as active;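 further: 0% = uninhibited enzyme and -100% = no enzyme or full thiadiazolimine inhibition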)
Outline: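 Luminescence from a luciferase ATP-detection/stop reagent reported PKM2 activity. Reactions contained 0.1 nM purified human enzyme, 0.5 mM PEP, 0.1 mM ADP and 7 mM MgCl2 at pH 7.2, run 1 h at RT.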

[16] = target: Alpha-galactosidase A (Homo sapiens) (UniProt P06280); assay: Counterscreen for Glucocerebrosidase Inhibitors: qHTS Assay for Human alpha-Galactosidase at pH 4.5 (AID 992); further: 0% is about no effect
Outline: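 Enzyme at 2 nM final was combined with compound (0.7 nM to 77 uM) and 80 uM 4-methylumbelliferyl alpha-D-galactopyranoside in 50 mM citric acid, 0.005% Tween-20, pH 4.5. After 20 min at room temperature, fluorescence was read (Ex 365/Em 440 nm); AC50 came from Hill fits.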

[17] = target: alpha-glucosidase (Oryza sativa, rice) (UniProt Q653V4); assay: Counterscreen for Glucocerebrosidase Inhibitors: qHTS Assay for Rice alpha-Glucosidase at pH 5.0 (AID 997);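 further: 0% = full activity with enzyme and -100% = basal without enzyme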
Outline: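 Rice alpha-glucosidase (4 nM final) with 400 uM 4-methylumbelliferyl-alpha-D-glucopyranoside in citrate buffer pH 5.0, 20 min at room temperature, stopped at pH 10; fluorescence 365/440 nm, compounds 0.7 nM–77 uM, AC50 from Hill fits.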

[18] = qHTS Assay for Lipid Storage Modulators (AID 1519; calls by dose curve; on activity change, negative = inhibition: on the % scale 0 is the no-effect control and ±100 the full control effect); conditions: Drosophila S3 cells, BODIPY lipid droplet/cell ratio, laser cytometry, cells loaded with oleic acid
Outline: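 Cells seeded at 5,000 per well were treated with compounds over a concentration series and loaded with oleic acid (400 uM, as added). Lipid droplet fluorescence (488 nm excitation, 500-530 nm channel) was read by laser-scanning cytometry and normalized to 20 uM Triacsin C.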

[19] = target: Ubiquitin carboxyl-terminal hydrolase 1 (Homo sapiens) (UniProt O94782); assay: Inhibitors of USP1/UAF1: Pilot qHTS (AID 504865);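 further: rhodamine fluorescence freed from ubiquitin-rhodamine substrate followed over time; top concentration of the series differs between compounds; on the % scale 0 is the no-effect control and ±100 the full control effect; nearly all actives have a fitted effect of over 35% in size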
Chain of Ubiquitin carboxyl-terminal hydrolase 1 (Homo sapiens) (O94782 whole entry, looked up): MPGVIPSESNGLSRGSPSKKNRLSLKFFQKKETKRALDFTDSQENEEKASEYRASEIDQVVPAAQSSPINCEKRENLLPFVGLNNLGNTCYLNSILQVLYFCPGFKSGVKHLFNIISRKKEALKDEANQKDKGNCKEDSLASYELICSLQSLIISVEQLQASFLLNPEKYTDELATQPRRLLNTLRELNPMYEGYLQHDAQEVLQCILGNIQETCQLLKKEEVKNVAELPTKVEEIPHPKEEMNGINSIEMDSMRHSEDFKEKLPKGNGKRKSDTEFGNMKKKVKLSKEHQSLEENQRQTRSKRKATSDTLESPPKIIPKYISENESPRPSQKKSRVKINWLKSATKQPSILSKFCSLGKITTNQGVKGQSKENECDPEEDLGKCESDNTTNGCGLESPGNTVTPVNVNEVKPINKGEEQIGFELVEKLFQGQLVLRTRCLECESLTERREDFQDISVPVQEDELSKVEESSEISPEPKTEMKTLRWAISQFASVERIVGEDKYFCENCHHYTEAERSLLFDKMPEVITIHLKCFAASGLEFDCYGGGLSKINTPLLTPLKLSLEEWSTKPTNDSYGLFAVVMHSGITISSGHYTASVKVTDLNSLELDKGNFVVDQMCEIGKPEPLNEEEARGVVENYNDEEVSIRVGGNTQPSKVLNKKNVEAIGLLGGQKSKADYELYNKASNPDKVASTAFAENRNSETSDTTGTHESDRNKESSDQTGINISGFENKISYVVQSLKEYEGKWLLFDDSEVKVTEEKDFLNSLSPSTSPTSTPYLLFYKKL
Outline: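 In 50mM HEPES pH 7.8 containing 0.5mM EDTA, 1mM TCEP, 0.1 mg/ml BSA and 0.01% Tween-20, 1nM USP1/UAF1 is exposed to compound for 15 min, then Ub-Rho (150nM final) is added and fluorescence is read over time.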

[20] = target: DNA dC->dU-editing enzyme APOBEC-3G (Homo sapiens) (UniProt Q9HC16); assay: qHTS for inhibitors of Vif-A3G interactions: Validation (AID 588379); further: 0% is about no effect
Chain of DNA dC->dU-editing enzyme APOBEC-3G (Homo sapiens) (Q9HC16 whole entry, looked up): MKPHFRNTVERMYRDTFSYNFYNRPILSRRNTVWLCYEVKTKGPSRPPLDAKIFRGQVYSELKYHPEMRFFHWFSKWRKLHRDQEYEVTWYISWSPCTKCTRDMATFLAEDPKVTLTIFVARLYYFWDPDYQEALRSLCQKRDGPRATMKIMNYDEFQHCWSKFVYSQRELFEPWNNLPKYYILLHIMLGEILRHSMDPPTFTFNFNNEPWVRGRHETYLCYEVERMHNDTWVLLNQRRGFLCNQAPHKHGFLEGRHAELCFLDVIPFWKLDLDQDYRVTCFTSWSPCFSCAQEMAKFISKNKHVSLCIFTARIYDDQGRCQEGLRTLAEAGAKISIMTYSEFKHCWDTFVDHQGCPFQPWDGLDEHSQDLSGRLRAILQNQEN
Outline: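 HeLa cells stably expressing Vif and A3G-eYFP, 700 cells/well, incubated overnight at 37 deg C, then exposed to compound overnight at 37 deg C. Inhibition of Vif-mediated degradation read as increased yellow fluorescence (Ex 488/Em 500-530) by laser-scanning cytometry.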

[21] = tested on: Zika virus NS2B-NS3 protease; assay: Primary screen GU AMC qHTS for Zika virus inhibitors (AID 1347154);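 further: 0% = no-inhibitor control and -100% = no-enzyme control; nearly all actives have a fitted effect of over 70% in size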
Outline: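 Unlinked Zika NS2B hydrophilic domain/NS3 protease domain noncovalent complex (25 nM final) in 10 mM Tris-HCl pH 8.0, 0.01% Tween 20, with AMC peptide substrate. Fluorescence (ex 340, em 450 nm) change over 15 min, room temperature; percent inhibition fitted to 4-parameter Hill equation.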

[22] = Counterscreen qHTS for small molecule stabilizers of the endoplasmic reticulum resident proteome: GLuc-NoTag assay (AID 1508627);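 further: SH-SY5Y cells given compound then 100 nM thapsigargin to empty ER calcium; 0% = thapsigargin alone and -100% = DMSO vehicle control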
Outline: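 SH-SY5Y cells stably expressing constitutively secreted GLuc (no SERCaMP tag) were pre-incubated 5 h, treated with compound for 19 h, then 100 nM thapsigargin for 4 h at 37C; medium GLuc read by coelenterazine luminescence.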

[23] = Confirmatory qHTS for small molecule stabilizers of the endoplasmic reticulum resident proteome: Secreted ER Calcium Modulated Protein (SERCaMP) assay (AID 1508628); further: nearly all actives have a fitted effect of over 40% in size; further: potency means the concentration at half of the fitted maximal effect
Outline: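 We seeded SH-SY5Y-GLuc-SERCaMP cells, added compounds (three concentrations in the primary run, eleven up to 76.6 uM in confirmation), incubated 16 h, depleted ER calcium with thapsigargin, and read luciferase 4 h later.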

[24] = target: Cytochrome P450 3A4 (Homo sapiens) (UniProt P08684); assay: qHTS Assay for Inhibitors and Substrates of Cytochrome P450 3A4 (AID 884); further: nearly all actives have a fitted effect of over 50% in size; further: potency means the concentration at half of the fitted maximal effect
Outline: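 20 nM human CYP3A4 with 25 uM Luciferin-PPXE (at KM) in 200 mM KPO4, preincubated 10 min with compound; NADPH regeneration started a 60 min RT reaction. Luciferin detected by luminescence, normalized to 57 uM ketoconazole as full inhibition.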

[25] = target: Cytochrome P450 1A2 (Homo sapiens) (UniProt P05177); assay: p450-cyp1a2 (AID 410; calls by dose curve;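 further: -100% = full effect of reference inhibitor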)
Outline: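 Human CYP1A2 (20nM) demethylated Luciferin-ME at its Km (100uM) in 100mM KPO4. After 10 min compound preincubation, NADPH regeneration ran the reaction 60 min at room temperature. Luciferin was read by luminescence, normalized to 57 uM furafylline.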

[26] = target: Cytochrome P450 2C9 (Homo sapiens) (UniProt P11712); assay: qHTS Assay for Inhibitors and Substrates of Cytochrome P450 2C9 (AID 883); further: potency means the concentration at half of the fitted maximal effect; nearly all actives have a fitted effect of over 60% in size
Outline: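 Human CYP2C9 (10nM) hydroxylated Luciferin-H (100uM, at its KM) to luciferin in 25mM KPO4. Compound was preincubated 10 min at 37C, then NADPH regeneration started a 60 min reaction at 37C. Luminescence was read after detection reagent, normalized to 57uM sulphaphenazole.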

[27] = measured here: cell count channel max response
[28] = measured here: lipid channel max response

CSc1ccc2c(c1)[C@H](N1CCN(C)CC1)Cc1ccccc1S2
activity change, negative = inhibition ([1]; at 17.2 µM (top of the series)): 22.7% (inactive)
activity change, negative = inhibition ([1]; at 38 µM (top of the series)): 16% (inactive)
activity, negative = inhibition ([2]; at 17.2 µM (top of the series)): -9.5% (inactive)
activity, negative = inhibition ([2]; at 38 µM (top of the series)): -17.1% (inactive)
Potency [3]: > 46 µM (inactive) and > 20.6 µM (inactive)
Potency [4]: > 46 µM (inactive) and > 20.6 µM (inactive)
Potency [5]: inactive
Potency [6]: inactive
outcome [7]: inactive
Potency [8]: inactive
Potency [9]: 3.98 µM (active) and 1.58 µM (active) and 316 nM (active)
Potency [10]: 7.94 µM (active)
Potency [11]: 10 µM (active)
Potency [12]: 2.24 µM (active)
Potency [13]: 5.62 µM (active)
Potency [14]: inactive
outcome [15]: inactive
outcome [16]: inactive
outcome [17]: inactive
activity change, negative = inhibition ([18]; at 25.7 µM (top of the series)): -1.54% (inactive)
max response [18, 27]: -9.42%
max response [18, 28]: -12.6%
Potency [19]: inactive
Potency [20]: inactive
Potency [21]: inactive
Potency [22]: inactive
Potency [23]: 7.94 µM (active)

CCCCCCCCCCCCCCCC(=O)OC(CO)CO
Potency [24]: inactive
Potency [21]: inactive
Potency [22]: inactive
Potency [23]: inactive

C=C[C@@]1(C)CC(=O)[C@@]2(O)[C@@]3(C)[C@@H](O)CCC(C)(C)[C@@H]3[C@H](OC(=O)CCN(C)C)[C@H](OC(C)=O)[C@@]2(C)O1
Potency [25]: inactive
Potency [3]: > 46 µM (inactive)
Potency [4]: > 46 µM (inactive)
Potency [5]: inactive
Potency [26]: 0.126 µM (active)
Potency [24]: 2.51 µM (active)
Potency [8]: inactive
Potency [10]: 0.251 µM (active)
activity change, negative = inhibition ([18]; at 57.5 µM (top of the series)): -1.7% (inactive)
max response [18, 27]: -14.6%
max response [18, 28]: -17.4%
Potency [19]: inactive
Potency [20]: inactive
Potency [21]: inactive
Potency [22]: inactive
Potency [23]: 14.1 µM (active)
